Consider eight compounds from PubChem BioAssay (NCI).

Structures are written as SMILES. This is part of a sample that, as a whole, favours compounds with a hit. Of some 83,000 tested, about 20% had one in any assay.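 Testing used 96-well plates and a 48-hour single-concentration exposure. Example: -40 means 40% of the starting cells died.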 Values without a mark were called inactive. The source made the active and inactive calls. Rule for the calls: active = growth percent below 10; inactive = the rest.

Some test systems named below: NCI-H23 lung; NCI-H322M lung; HOP-62 NSCLC; NCI-H460 lung; HOP-92 NSCLC; NCI-H522 lung; A549/ATCC NSCLC; 786-0 renal; COLO 205 colon; DU-145 prostate; K-562 leukemia; MALME-3M melanoma; MDA-MB-231 breast; RXF 393 renal; SF-268 CNS; SF-295 CNS; SF-539 CNS; UACC-257 melanoma; M14 melanoma; HCT-15 colon.
Experiment in all cases: NCI-60 one-dose screen, 48 h (100 = growth as untreated, 0 = no growth, -100 = all killed)
Holding throughout (details): 10 µM unless noted

As to `COc1ccc(CCN2C(=O)CCSC2=S)cc1OC`, the growth was 103% with NCI-H23 lung; 101% in the assay on NCI-H322M lung; 97.5% in the assay on HOP-62 NSCLC; 102% with NCI-H460 lung; 87% in the assay on HOP-92 NSCLC; 48.3% in the assay with NCI-H522 lung. The growth was 97.6% in the assay on A549/ATCC NSCLC; 44.2% with 786-0 renal; 114% with COLO 205 colon; 67.6% in the assay with DU-145 prostate; 80.9% in the assay on K-562 leukemia; 101% in the assay on MALME-3M melanoma. Further, the growth in the assay with MDA-MB-231 breast was 106%; with RXF 393 renal, 90.7%; with SF-268 CNS, 97.1%; with SF-295 CNS, 98.7%; in the assay on SF-539 CNS, 89.7%; with UACC-257 melanoma it was 96.6%. Further, the values for the growth with M14 melanoma and with HCT-15 colon were 105% and 86.2%, respectively.

Turning to `COc1c2ccoc2c(/C=C/C=O)c2oc(-c3ccccc3)cc(=O)c12`, the growth in the assay on NCI-H23 lung is 50.4%; in the assay with NCI-H322M lung, 87.7%; in the assay with HOP-62 NSCLC, 59.7%; in the assay with NCI-H460 lung, 89.4%; with HOP-92 NSCLC it was 105%; with NCI-H522 lung, 67.9%. The growth in the assay with A549/ATCC NSCLC was 91.3%; in the assay with 786-0 renal, 94.4%; in the assay on COLO 205 colon, 116%; in the assay with DU-145 prostate it was 63.1%; in the assay with K-562 leukemia it was 24.1%; with MALME-3M melanoma, 98%. Further, the growth in the assay on MDA-MB-231 breast is 66.3%; in the assay with RXF 393 renal, 79%; in the assay on SF-268 CNS, 39.8%; with SF-295 CNS it was 51.3%; with SF-539 CNS it was 38.3%; in the assay with UACC-257 melanoma, 108%. Further, the growth in the assay on M14 melanoma was 70.8%; with HCT-15 colon, 3.15% (active).

Consider `Clc1ncccc1Nc1ccc2nnc(-c3ccncc3)n2n1`, for which the growth with NCI-H23 lung is 93.2%; in the assay with NCI-H322M lung, 106%; in the assay with HOP-62 NSCLC it was 102%; in the assay with NCI-H460 lung, 103%; in the assay with HOP-92 NSCLC, 110%; with NCI-H522 lung it was -58.6% (active). The growth with A549/ATCC NSCLC was 102%; in the assay on 786-0 renal, 101%; in the assay on COLO 205 colon, 109%; in the assay with DU-145 prostate it was 107%; in the assay on K-562 leukemia, 66.8%; in the assay with MALME-3M melanoma, 98.5%. Further, the growth is 105% in the assay on MDA-MB-231 breast; 114% with RXF 393 renal; 93.3% in the assay with SF-268 CNS; 105% with SF-295 CNS; 99.7% in the assay with SF-539 CNS; 102% with UACC-257 melanoma. Moreover, the growth was 98.6% in the assay on M14 melanoma and 87.1% in the assay with HCT-15 colon.

For `O=c1oc2ccc(I)cc2c(=O)n1-c1ccc(Br)cc1F`, the growth in the assay with NCI-H23 lung was 5.56% (active); with NCI-H322M lung, 5.24% (active); with HOP-62 NSCLC it was -11.7% (active); in the assay on NCI-H460 lung it was 2.84% (active); in the assay on HOP-92 NSCLC, -11.7% (active); with NCI-H522 lung it was -10% (active). Also, the growth with A549/ATCC NSCLC is 7.12% (active); in the assay with 786-0 renal, 4.56% (active); in the assay with COLO 205 colon, 50.3%; in the assay with DU-145 prostate, 16.6%; in the assay on K-562 leukemia it was 7.02% (active); with MALME-3M melanoma, -26.7% (active). Further, the growth in the assay on MDA-MB-231 breast was -21.2% (active); in the assay on RXF 393 renal it was 3.07% (active); with SF-268 CNS it was 9.55% (active); with SF-295 CNS it was -58.1% (active); in the assay on SF-539 CNS it was 4.36% (active); in the assay on UACC-257 melanoma, -13.6% (active). In addition, the growth with M14 melanoma is -0.737% (active); with HCT-15 colon, -7.61% (active).

Take `CCCCC(O)(c1ccc(Cl)cc1)C(CN1CCOCC1)c1ccc(Cl)cc1` (stereo not given): the growth was 31.2% in the assay on NCI-H23 lung; 70.8% in the assay with NCI-H322M lung; 60.1% in the assay on HOP-62 NSCLC; 19.4% with NCI-H460 lung; -3.36% (active) with HOP-92 NSCLC; 19.8% in the assay with NCI-H522 lung. Moreover, the growth in the assay with A549/ATCC NSCLC is 29.6%; with 786-0 renal, 53.8%; in the assay with COLO 205 colon it was 100%; in the assay on DU-145 prostate, 58.2%; with K-562 leukemia it was 17.9%; in the assay on MALME-3M melanoma, 61.2%. For the same compound, the growth was 35.8% in the assay with MDA-MB-231 breast; 18.5% in the assay on RXF 393 renal; 40.2% in the assay on SF-268 CNS; 40.9% in the assay on SF-295 CNS; 68.8% with SF-539 CNS; 39.4% in the assay on UACC-257 melanoma. For the same compound, the growth in the assay with M14 melanoma is 28.6%; in the assay with HCT-15 colon, 34.9%.

Turning to `O=c1c(-c2nc3ccccc3[nH]2)cc2ccccc2n1Cc1cn(Cc2ccccc2Cl)nn1`, the growth with NCI-H23 lung was 56.9%; in the assay on NCI-H322M lung, 52.3%; in the assay with HOP-62 NSCLC it was 35.1%; in the assay with NCI-H460 lung, 6.86% (active); with HOP-92 NSCLC it was 11.3%; in the assay on NCI-H522 lung, 45.1%. Further, the growth was 15.4% with A549/ATCC NSCLC; -20.2% (active) in the assay on 786-0 renal; 54% in the assay on COLO 205 colon; 18.1% with DU-145 prostate; 30.7% in the assay with K-562 leukemia; 5.45% (active) in the assay with MALME-3M melanoma. Moreover, the growth with MDA-MB-231 breast is -21% (active); with RXF 393 renal, 13.1%; in the assay with SF-268 CNS, 45.2%; in the assay on SF-295 CNS, 32.9%; in the assay with SF-539 CNS, 4.13% (active); with UACC-257 melanoma, 56.8%. The growth with M14 melanoma was 38.4%; in the assay on HCT-15 colon, 19.7%.

Turning to `CCN1CCN(C(=S)SCC(=O)Nc2nc3ccc(C)cc3s2)CC1`, the growth in the assay on NCI-H23 lung is 99.2%; in the assay with NCI-H322M lung, 103%; with HOP-62 NSCLC, 99.7%; in the assay with NCI-H460 lung it was 113%; in the assay on HOP-92 NSCLC, 92.5%; in the assay with NCI-H522 lung, 29.1%. The growth in the assay on A549/ATCC NSCLC is 103%; in the assay on 786-0 renal, 118%; in the assay on COLO 205 colon, 103%; in the assay on DU-145 prostate, 113%; in the assay with K-562 leukemia it was 104%; with MALME-3M melanoma, 105%. Also, the growth in the assay on MDA-MB-231 breast is 104%; with RXF 393 renal it was 108%; with SF-268 CNS, 107%; with SF-295 CNS it was 106%; in the assay on SF-539 CNS, 117%; with UACC-257 melanoma, 116%. In addition, the growth in the assay with M14 melanoma was 124%; with HCT-15 colon, 103%.

For the compound `CN1C(=O)N(C)C2C1NN=c1s/c(=C\c3ccc([N+](=O)[O-])cc3)c(=O)n12` (stereo not given), the growth was 87.3% in the assay on NCI-H23 lung; 85.4% with NCI-H322M lung; 68.9% in the assay on HOP-62 NSCLC; 32% in the assay on NCI-H460 lung; 77.6% with HOP-92 NSCLC; 43.6% in the assay with NCI-H522 lung. The growth was 59.9% with A549/ATCC NSCLC; 64.4% in the assay with 786-0 renal; 56.7% in the assay with COLO 205 colon; 77.4% in the assay on DU-145 prostate; 22% in the assay on K-562 leukemia; 65.9% in the assay with MALME-3M melanoma. Also, the growth was 75.1% in the assay on MDA-MB-231 breast; 78.6% with RXF 393 renal; 77.1% with SF-268 CNS; 40.8% with SF-295 CNS; 54.7% in the assay with SF-539 CNS; 63.6% in the assay with UACC-257 melanoma. For the same compound, the growth was 51.2% in the assay on M14 melanoma and 37.6% in the assay with HCT-15 colon.
